The results in this text go back to PubChem BioAssay (Tox21).

Test [1] can be described thus: Caspase-3/7 induction in HepG2 cells by small molecules, qHTS assay (AID 1346978). Further: nearly all actives have a fitted effect of over 15% in size. Further: potency means the concentration at half of the fitted maximal effect. Put shortly: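 Wild-type HepG2 cells (2,000/well) were settled 5 h at 37 C, 5% CO2, then exposed to compounds in DMSO for 17 h. Caspase-3/7 activity was read by luminescence 30 min after adding Caspase-Glo 3/7 reagent at room temperature.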
A short description of test [2]: Caspase-3/7 induction in CHO-K1 cells by small molecules, qHTS assay (AID 1346980). Further: nearly all actives have a fitted effect of over 15% in size. Further: potency means the concentration at half of the fitted maximal effect. The gist of the method:
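Wild-type cells were seeded at 1,500 per well and settled 5 hr at 37 C, 5% CO2, then exposed to DMSO-dissolved compounds for 17 hr. Caspase-Glo 3/7 reagent was added, and luminescence was read after 30min at room temperature.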

Test [3] in a line: Caspase-3/7 induction in HepG2 cells by small molecules, qHTS cell viability counter screen (AID 1346981). Further: nearly all actives have a fitted effect of over 30% in size. Further: potency means the concentration at half of the fitted maximal effect. Put shortly:
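In this quantitative HTS counter screen, compounds delivered in DMSO were left on unmodified HepG2 cells for 16 hr at 37 C. Viability was then determined fluorometrically with CellTiter-Fluor, in parallel with caspase-3/7 induction in the same wells.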

Test [4] has as its target Nuclear receptor subfamily 1 group I member 2 (Homo sapiens) (UniProt O75469). In words: Human pregnane X receptor (PXR) small molecule agonists, qHTS assay (AID 1346982). Further: nearly all actives have a fitted effect of over 35% in size. Further: potency means the concentration at half of the fitted maximal effect. Put shortly: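 Reporter HepG2 cells expressing PXR-Luc are cultured in charcoal-stripped FBS (5%), treated with compounds for 24 hr at 37 C, and assayed by ONE-Glo luminescence after 30 min at room temperature.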

Test [5] addresses Acetylcholinesterase (Homo sapiens) (UniProt P22303). Description: Acetylcholinesterase (AChE) small molecule antagonists: colormetric cell-based qHTS assay (AID 1347395; calls by dose curve; further: nearly all actives have a fitted effect of over 30% in size; further: potency means the concentration at half of the fitted maximal effect). The gist of the method:
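AChE inhibition read colorimetrically via DTNB–thiocholine in SH-SY5Y cells. Compound 30 min, substrate 90 min, both 37 C.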
In general terms: qHTS replaces the single test concentration by a dilution series.

For test [6] the target is unchanged. Description: Acetylcholinesterase (AChE) small molecule antagonists: enzyme-based qHTS assay (AID 1347397; calls by dose curve; further: nearly all actives have a fitted effect of over 55% in size). As to conditions: Potency: AChE enzyme activity inhibition. Put shortly: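 Compound or DMSO vehicle was pin-transferred onto recombinant human AChE (50 mU/mL as dispensed) and left 30 min at room temperature. Acetylthiocholine with DTNB then started the reaction, read colorimetrically 10 min later.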

Test [7] has the same target. In words: Acetylcholinesterase (AChE) small molecule antagonists: fluorescence cell-based qHTS assay (AID 1347398; calls by dose curve; further: nearly all actives have a fitted effect of over 50% in size; further: potency means the concentration at half of the fitted maximal effect). As to conditions: Potency: AChE activity. Put shortly:
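Using neuroblastoma SH-SY5Y cells as the enzyme source, test chemicals are preincubated 30 min at 37 C; AChE-driven acetylthiocholine cleavage is then quantified by thiocholine-dependent Thiolite Green fluorescence after 40 min at room temperature.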

The target is the same in test [8]. In words: Acetylcholinesterase (AChE) small molecule antagonists: enzyme-based qHTS assay with human liver microsomes (AID 1347399; calls by dose curve; further: nearly all actives have a fitted effect of over 60% in size). As to conditions: Potency: qHTS inhibition. The gist of the method: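 Recombinant human AChE (50 mU/mL in the enzyme mix) and human liver microsomes (0.25 mg/mL final) were preincubated with compound and NADPH (0.25 mg/mL final) for 30 min at 37 C. Acetylthiocholine/DTNB was then added; thiocholine was read colorimetrically after 10 min at room temperature.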

For test [9], the target named is Cytochrome P450 2D6 (Homo sapiens) (UniProt P10635). In words: Cytochrome P450 Family 2 Subfamily D Member 6 (CYP2D6) small molecule antagonists: luciferase reporter qHTS assay (AID 1671196). Further: nearly all actives have a fitted effect of over 50% in size. Further: potency means the concentration at half of the fitted maximal effect. The gist of the method: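 Test chemicals meet CYP2D6 plus proluciferin substrate (10 min, RT); NADPH regenerating solution then drives turnover for 1 h. Detection reagent halts the reaction; luminescence measured after 20 min.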
Chain of Cytochrome P450 2D6 (Homo sapiens) (P10635 whole entry, looked up): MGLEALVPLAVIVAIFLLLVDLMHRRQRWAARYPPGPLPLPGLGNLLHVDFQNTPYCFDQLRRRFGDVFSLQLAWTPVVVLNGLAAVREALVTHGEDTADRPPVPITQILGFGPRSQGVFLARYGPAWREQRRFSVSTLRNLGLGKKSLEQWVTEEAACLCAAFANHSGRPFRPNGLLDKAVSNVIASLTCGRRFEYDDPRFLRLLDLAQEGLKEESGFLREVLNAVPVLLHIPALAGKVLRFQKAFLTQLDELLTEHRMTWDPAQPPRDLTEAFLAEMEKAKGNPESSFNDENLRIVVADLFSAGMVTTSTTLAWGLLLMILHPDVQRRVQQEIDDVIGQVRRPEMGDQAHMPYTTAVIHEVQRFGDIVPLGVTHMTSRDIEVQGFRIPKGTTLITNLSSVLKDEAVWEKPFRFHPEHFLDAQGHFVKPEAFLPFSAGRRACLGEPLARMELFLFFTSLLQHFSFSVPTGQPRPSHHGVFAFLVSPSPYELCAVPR
On the technique in general: A reporter such as luciferase makes a cellular process visible.

In test [10] the target is Cytochrome P450 2C19 (Homo sapiens) (UniProt P33261). In words: Cytochrome P450 Family 2 Subfamily C Member 19 (CYP2C19) small molecule antagonists: luciferase reporter qHTS assay (AID 1671197). Further: nearly all actives have a fitted effect of over 65% in size. Further: potency means the concentration at half of the fitted maximal effect. Put shortly: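 P450-Glo CYP2C19 system: enzyme-substrate mix with compound 10 min at room temperature, then NADPH regeneration solution, 1 h at 37C. Proluciferin-to-luciferin conversion detected by luminescence after 20 min with detection reagent; ketoconazole as positive control.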
Chain of Cytochrome P450 2C19 (Homo sapiens) (P33261 whole entry, looked up): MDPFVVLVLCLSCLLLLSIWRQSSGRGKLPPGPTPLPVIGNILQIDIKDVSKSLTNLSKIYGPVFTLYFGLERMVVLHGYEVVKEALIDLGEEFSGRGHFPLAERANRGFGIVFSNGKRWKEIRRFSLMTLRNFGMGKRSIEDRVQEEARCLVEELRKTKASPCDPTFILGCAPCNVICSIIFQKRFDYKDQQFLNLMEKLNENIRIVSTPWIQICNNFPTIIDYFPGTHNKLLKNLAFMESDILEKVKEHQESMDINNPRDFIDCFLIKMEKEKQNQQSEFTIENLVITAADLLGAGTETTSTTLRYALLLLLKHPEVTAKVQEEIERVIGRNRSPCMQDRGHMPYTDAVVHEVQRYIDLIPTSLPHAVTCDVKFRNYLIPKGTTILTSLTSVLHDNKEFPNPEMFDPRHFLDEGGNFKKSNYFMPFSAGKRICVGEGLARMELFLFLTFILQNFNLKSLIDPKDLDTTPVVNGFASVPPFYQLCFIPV

Test [11] concerns the target Cytochrome P450 2C9 (Homo sapiens) (UniProt P11712). In words: Cytochrome P450 Family 2 Subfamily C Member 9 (CYP2C9) small molecule antagonists: luciferase reporter qHTS assay (AID 1671198). Further: nearly all actives have a fitted effect of over 50% in size. Further: potency means the concentration at half of the fitted maximal effect. The gist of the method: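 CYP2C9 activity was measured with a P450-Glo proluciferin substrate. Enzyme–substrate mix was held with compound for 10 min at room temperature, then NADPH regeneration solution was added for 1 h at 37C. Luciferin product was read as luminescence.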

The target of test [12] is Cytochrome P450 1A2 (Homo sapiens) (UniProt P05177). Description: Cytochrome P450 Family 1 Subfamily A Member 2 (CYP1A2) small molecule antagonists: luciferase reporter qHTS assay (AID 1671199). Further: nearly all actives have a fitted effect of over 50% in size. Further: potency means the concentration at half of the fitted maximal effect. The gist of the method: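 Steps: enzyme-substrate mix dispensed; test compounds and furafylline control pinned in; 10 min room temperature; NADPH regeneration solution added, 1 h; reaction stopped with luciferin detection reagent; luminescence read after 20 min.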
Chain of Cytochrome P450 1A2 (Homo sapiens) (P05177 whole entry, looked up): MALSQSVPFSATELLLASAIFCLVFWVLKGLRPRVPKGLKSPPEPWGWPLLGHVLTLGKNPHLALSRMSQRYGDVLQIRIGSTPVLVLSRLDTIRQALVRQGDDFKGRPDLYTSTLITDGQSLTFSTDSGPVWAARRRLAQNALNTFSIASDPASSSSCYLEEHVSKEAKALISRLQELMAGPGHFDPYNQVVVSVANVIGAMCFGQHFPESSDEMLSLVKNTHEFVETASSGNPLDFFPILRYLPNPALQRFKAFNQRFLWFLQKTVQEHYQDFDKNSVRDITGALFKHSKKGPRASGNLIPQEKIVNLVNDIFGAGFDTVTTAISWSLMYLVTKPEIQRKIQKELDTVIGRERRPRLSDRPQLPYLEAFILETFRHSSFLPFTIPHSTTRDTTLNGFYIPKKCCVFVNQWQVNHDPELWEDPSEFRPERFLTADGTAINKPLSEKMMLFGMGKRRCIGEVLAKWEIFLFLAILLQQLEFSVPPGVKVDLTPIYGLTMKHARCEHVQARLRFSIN

Test [13] addresses Voltage-gated inwardly rectifying potassium channel KCNH2 (Homo sapiens) (UniProt Q12809). In words: Human Ether-a-go-go-Related Gene (hERG) channel small molecule antagonists: fluorescence cell-based qHTS assay (AID 1671200). Further: nearly all actives have a fitted effect of over 50% in size. Further: potency means the concentration at half of the fitted maximal effect. Put shortly:
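Kinetic two-minute fluorescence traces, sampled at 1 s, were collected following thallium stimulus of U2OS cells (1000 per well) that had been cultured overnight at 37 C and loaded with FluxOR II.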
On the technique in general: The hERG channel carries a current that helps repolarise heart muscle cells.

In test [14] the target is Cytochrome P450 3A4 (Homo sapiens) (UniProt P08684). Description: Cytochrome P450 Family 3 Subfamily A Member 4 (CYP3A4) small molecule antagonists: luciferase reporter qHTS assay (AID 1671201). Further: nearly all actives have a fitted effect of over 50% in size. Further: potency means the concentration at half of the fitted maximal effect. The gist of the method:
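Proluciferin-to-luciferin conversion by CYP3A4, NADPH-regenerated, 1 h RT; luminescence read as RLU. Ketoconazole as control.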

The target of test [15] is Nuclear receptor subfamily 1 group I member 2 (Rattus norvegicus) (UniProt Q9R1A7). Description: Rat pregnane X receptor (rPXR) activation by small molecules, qHTS assay (AID 1346983). Further: nearly all actives have a fitted effect of over 20% in size. As to conditions: rPXR luciferase reporter cells, One-Glo luminescence, 24 h; max activation: hits give high values. The gist of the method:
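Cell-based rPXR luciferase reporter assay, 2,000 cells per well, rested 5hr at 37 C before compound addition in DMSO, then 24 hr at 37 C. One-Glo reagent was added and luminescence read after 30 min at room temperature.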

Test [16] addresses Nuclear receptor subfamily 1 group I member 2 (Homo sapiens) (UniProt O75469). In words: CYP3A4 induction through human pregnane X receptor (PXR) by small molecules, qHTS assay (AID 1346984). Further: nearly all actives have a fitted effect of over 40% in size. Put shortly:
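Induction measured in HepG2-based DPX-2 cells co-expressing human PXR and a CYP3A4 promoter-driven luciferase. After a 24-hour compound exposure, cells received CYP3A4 luciferin substrate at 3uM final for 3 hours, and light output was then recorded.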

Test [17] shares this target. In words: Human pregnane X receptor (PXR) activation by small molecules, qHTS assay (AID 1346985). Further: nearly all actives have a fitted effect of over 40% in size. The gist of the method:
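DPX-2 cells (HepG2 co-transfected with a PXR response element and a CYP3A4-promoter luciferase construct) were seeded at 2,000 per well, rested 5 hr at 37C, then exposed to DMSO-dissolved compounds for 24 hr. Activation was read as luciferase luminescence.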

Test [18] can be described thus: Caspase-3/7 induction in CHO-K1 cells by small molecules, qHTS cell viability counter screen (AID 1346979). Further: nearly all actives have a fitted effect of over 35% in size. Further: potency means the concentration at half of the fitted maximal effect. Put shortly:
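CellTiter-Fluor viability check, qHTS format: wild-type CHO-K1, 16hr compound treatment, 1hr reagent incubation, fluorescence read.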

A number with no mark means an inactive call. Inconclusive results are not listed. Calls of active or inactive are those of the source. Unless noted, the call rests on the fitted dose curve; in most records, active means well fitted curve in the direction sought with a large enough effect in the repeat runs; inconclusive means weak or mixed curves; inactive means no such curve, though single readings can be large; an effect the other way counts as inactive or inconclusive.
On the % scale 0 is the no-effect control and ±100 the full control effect.

Chain of Cytochrome P450 2C9 (Homo sapiens) (P11712 whole entry, looked up): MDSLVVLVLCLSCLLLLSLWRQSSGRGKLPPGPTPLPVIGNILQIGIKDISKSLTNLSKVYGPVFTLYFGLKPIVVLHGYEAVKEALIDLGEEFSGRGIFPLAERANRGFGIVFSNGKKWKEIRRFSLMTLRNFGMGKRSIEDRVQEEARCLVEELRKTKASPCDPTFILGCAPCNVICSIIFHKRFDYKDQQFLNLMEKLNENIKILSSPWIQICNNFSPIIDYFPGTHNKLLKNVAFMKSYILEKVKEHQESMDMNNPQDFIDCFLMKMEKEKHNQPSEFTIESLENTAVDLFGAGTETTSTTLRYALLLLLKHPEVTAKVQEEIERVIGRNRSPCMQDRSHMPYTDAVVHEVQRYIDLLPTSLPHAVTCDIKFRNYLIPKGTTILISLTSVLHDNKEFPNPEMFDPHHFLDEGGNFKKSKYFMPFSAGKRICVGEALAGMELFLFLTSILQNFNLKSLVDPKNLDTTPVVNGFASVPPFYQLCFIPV
Chain of Nuclear receptor subfamily 1 group I member 2 (Homo sapiens) (O75469 whole entry, looked up): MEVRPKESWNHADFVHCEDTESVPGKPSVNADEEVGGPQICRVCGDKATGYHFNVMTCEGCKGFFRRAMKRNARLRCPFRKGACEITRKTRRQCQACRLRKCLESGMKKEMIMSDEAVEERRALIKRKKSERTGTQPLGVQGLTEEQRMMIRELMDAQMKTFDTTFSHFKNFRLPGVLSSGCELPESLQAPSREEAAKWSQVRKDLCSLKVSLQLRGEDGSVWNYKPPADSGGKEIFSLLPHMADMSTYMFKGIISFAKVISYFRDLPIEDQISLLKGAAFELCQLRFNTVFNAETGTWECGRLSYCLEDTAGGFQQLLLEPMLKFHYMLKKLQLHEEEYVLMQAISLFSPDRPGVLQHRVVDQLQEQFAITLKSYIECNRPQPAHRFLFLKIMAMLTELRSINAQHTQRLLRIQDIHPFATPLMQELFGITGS
Chain of Voltage-gated inwardly rectifying potassium channel KCNH2 (Homo sapiens) (Q12809 whole entry, looked up): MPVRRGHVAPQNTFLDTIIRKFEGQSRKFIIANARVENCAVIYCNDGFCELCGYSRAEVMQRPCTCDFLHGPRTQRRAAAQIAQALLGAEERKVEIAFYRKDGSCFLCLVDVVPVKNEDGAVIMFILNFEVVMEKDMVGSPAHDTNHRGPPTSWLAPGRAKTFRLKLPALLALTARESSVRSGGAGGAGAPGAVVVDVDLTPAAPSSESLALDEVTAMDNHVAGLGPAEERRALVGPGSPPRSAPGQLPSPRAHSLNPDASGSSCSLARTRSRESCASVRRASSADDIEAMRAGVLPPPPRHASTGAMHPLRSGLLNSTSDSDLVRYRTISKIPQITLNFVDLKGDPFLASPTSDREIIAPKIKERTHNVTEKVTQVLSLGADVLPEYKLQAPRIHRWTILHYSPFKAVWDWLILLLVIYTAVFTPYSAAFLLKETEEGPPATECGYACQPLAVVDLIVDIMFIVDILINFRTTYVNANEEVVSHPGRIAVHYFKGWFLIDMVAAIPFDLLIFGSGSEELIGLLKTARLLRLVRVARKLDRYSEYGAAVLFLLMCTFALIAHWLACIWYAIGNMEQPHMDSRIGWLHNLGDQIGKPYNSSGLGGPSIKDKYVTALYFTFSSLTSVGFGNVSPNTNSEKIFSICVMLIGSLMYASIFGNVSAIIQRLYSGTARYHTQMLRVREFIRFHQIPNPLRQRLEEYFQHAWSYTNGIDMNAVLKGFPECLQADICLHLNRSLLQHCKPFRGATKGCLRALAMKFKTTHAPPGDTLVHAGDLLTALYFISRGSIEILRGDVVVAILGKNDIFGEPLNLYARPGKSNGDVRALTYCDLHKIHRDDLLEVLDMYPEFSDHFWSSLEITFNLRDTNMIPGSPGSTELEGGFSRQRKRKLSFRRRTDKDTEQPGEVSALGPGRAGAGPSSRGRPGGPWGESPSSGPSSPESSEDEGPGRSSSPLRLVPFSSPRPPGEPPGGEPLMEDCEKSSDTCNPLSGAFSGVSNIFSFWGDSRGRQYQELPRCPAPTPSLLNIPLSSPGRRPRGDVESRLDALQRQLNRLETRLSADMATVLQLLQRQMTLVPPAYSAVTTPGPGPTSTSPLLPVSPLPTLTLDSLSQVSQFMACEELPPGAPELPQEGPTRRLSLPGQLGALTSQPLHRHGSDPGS
Chain of Acetylcholinesterase (Homo sapiens) (P22303 whole entry, looked up): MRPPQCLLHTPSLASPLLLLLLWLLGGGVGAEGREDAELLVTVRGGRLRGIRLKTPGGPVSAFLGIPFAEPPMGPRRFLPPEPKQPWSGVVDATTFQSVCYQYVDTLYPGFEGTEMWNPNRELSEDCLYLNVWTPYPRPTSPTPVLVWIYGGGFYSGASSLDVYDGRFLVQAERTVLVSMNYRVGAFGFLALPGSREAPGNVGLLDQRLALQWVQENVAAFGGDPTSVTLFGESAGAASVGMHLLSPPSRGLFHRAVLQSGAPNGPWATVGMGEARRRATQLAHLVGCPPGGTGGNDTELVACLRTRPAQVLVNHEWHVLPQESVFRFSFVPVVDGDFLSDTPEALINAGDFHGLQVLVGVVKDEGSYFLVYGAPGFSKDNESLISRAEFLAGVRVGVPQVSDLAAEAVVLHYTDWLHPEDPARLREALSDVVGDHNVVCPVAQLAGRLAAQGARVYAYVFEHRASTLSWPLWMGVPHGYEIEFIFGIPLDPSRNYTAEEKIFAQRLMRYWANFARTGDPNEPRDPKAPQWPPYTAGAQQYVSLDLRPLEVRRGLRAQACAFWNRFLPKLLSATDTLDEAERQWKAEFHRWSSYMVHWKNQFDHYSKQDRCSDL
Chain of Cytochrome P450 3A4 (Homo sapiens) (P08684 whole entry, looked up): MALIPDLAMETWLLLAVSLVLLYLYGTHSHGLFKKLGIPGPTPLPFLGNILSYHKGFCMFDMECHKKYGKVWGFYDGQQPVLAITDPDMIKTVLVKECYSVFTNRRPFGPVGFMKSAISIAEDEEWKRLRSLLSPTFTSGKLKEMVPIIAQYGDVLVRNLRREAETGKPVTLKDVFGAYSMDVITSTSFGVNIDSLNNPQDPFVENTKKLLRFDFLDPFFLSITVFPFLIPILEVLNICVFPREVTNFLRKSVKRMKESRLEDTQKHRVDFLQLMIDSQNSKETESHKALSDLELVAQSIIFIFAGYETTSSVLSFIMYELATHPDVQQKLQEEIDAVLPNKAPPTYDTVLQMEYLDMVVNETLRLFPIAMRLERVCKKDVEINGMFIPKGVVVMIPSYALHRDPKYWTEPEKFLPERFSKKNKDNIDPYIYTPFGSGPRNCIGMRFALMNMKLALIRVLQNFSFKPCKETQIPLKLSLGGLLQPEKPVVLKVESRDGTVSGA

Consider `CC(C)(C)c1cc([N+](=O)[O-])cc([N+](=O)[O-])c1O`, for which the Potency result in test [1], in test [2], in test [5], in [6], in test [7] and in test [8] was “inactive” each time. In addition, the Potency result in test [9], in test [13] and in [14] was “inactive” in each case. The Potency in [3] is 21.6 µM (active); in test [4], 19.3 µM (active); in test [10], 56.2 µM (active); in [11] it was 17.8 µM (active); in test [12] it was 56.2 µM (active).
As to `O=C1NCN(c2ccccc2)C12CCN(CCCOc1ccc(F)cc1)CC2`, the Potency result in test [1], in [2], in test [16], in test [17], in test [6] and in test [7] was “inactive” in each case. Moreover, the Potency entry in [8], in test [10], in test [11], in [12] and in test [14] was “inactive” in each case. In addition, the Potency in test [3] is 7.5 µM (active); in [4], 5.96 µM (active); in test [9] it was 0.347 µM (active); in test [13], 0.601 µM (active). In test [15], the max activation was -0.12%.
For `CC[C@H]1C[C@H]2[C@@H]3CCC4=CC(=O)CC[C@@H]4[C@H]3CC[C@]2(C)[C@H]1O`, the Potency result in test [1], in [18], in [2], in [5], in [6] and in [7] was “inactive” each time. The Potency entry in test [8], in test [9], in test [12], in test [13] and in test [14] was “inactive” throughout. Moreover, the Potency in test [4] was 9.44 µM (active).
With `CCC(C)(NC(=O)c1cc(Cl)c(C)c(Cl)c1)C(=O)CCl` (centres undefined), the Potency in [1] was 61.5 µM (active); in [18] it was 24.5 µM (active); in test [2], 21.8 µM (active); in test [9], 35.8 µM (active); in test [10], 25.3 µM (active); in test [11], 35.8 µM (active). Further, the results for the Potency in [12], in test [13] and in test [14] were 2.26 µM (active), 43.9 µM (active) and 6.37 µM (active), respectively. Besides, the Potency result in [5], in test [6] and in test [8] was “inactive” each time.
Consider `COP(=O)(OC)O/C(=C/Cl)c1cc(Cl)c(Cl)cc1Cl`, for which the Potency result in [1], in test [2], in test [3], in [6], in test [8] and in test [13] was “inactive” throughout. Moreover, the Potency entry in test [14] is “inactive”. Further, the Potency is 72.4 µM (active) in [4]; 42.2 µM (active) in test [5]; 37.6 µM (active) in [7]; 33.5 µM (active) in test [9]; 5.31 µM (active) in [10]; 23.7 µM (active) in [11]. Moreover, the Potency in test [12] is 2.66 µM (active).
For `O=C(C(Cl)(Cl)Cl)C(Cl)(Cl)Cl`, the Potency result in test [1], in test [2], in test [3], in [4], in test [5] and in test [7] was “inactive” throughout. Further, the Potency entry in [8], in test [10], in test [11], in test [13] and in test [14] was “inactive” throughout. In addition, in test [9], the Potency was 36.3 µM (active).
With `CCOC(=O)CBr`, the Potency entry in test [1], in test [2], in test [3], in [4], in test [6] and in test [7] was “inactive” in each case. Further, the Potency result in [8], in [13] and in test [14] was “inactive” in each case. The Potency in test [9] was 40.1 µM (active); in [10], 40.1 µM (active); in test [12], 63.6 µM (active).
For `Cc1ccc(N)cc1C`, the Potency result in test [1], in test [2], in test [3], in test [5], in [6] and in test [7] was “inactive” each time. Also, the Potency entry in [8] and in test [13] was “inactive” each time. The Potency in test [4] is 49 µM (active); in test [9], 5.07 µM (active); in test [10], 28.5 µM (active); in test [12] it was 4.52 µM (active).
